The source of these data is PubChem BioAssay (NCATS).

Unmarked numbers belong to inactive results. Records with an inconclusive call do not appear. Activity calls are given as the source filed them. Unless noted, calls follow the shape of the dose curve; as a rule, active = well fitted curve in the direction sought with a large enough effect; inconclusive = small, poorly fitted or top-dose-only effect, or another doubt; inactive = no such curve, though single readings can be large; an effect the other way counts as inactive or inconclusive.

The target of experiment [1] is Cytochrome P450 1A2 (Homo sapiens) (UniProt P05177). The experiment can be described thus: p450-cyp1a2 (AID 410; calls by dose curve; also: potency is read from the fitted curve at half-maximal effect;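 as to activity change, negative = inhibition: -100% = full effect of reference inhibitor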). An outline of the steps: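 Luminescent demethylation readout: Luciferin-ME (100uM, equal to Km) turned over by 20nM CYP1A2 for 60 min at room temperature after NADPH regeneration addition, following 10 min compound preincubation. Normalization used 57 uM furafylline as full inhibition.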

For experiment [2], the target named is Cytochrome P450 2C9 (Homo sapiens) (UniProt P11712). The experiment can be described thus: qHTS Assay for Inhibitors and Substrates of Cytochrome P450 2C9 (AID 883). Also: nearly all actives have a fitted effect of over 60% in size. As to activity change, negative = inhibition: % is scaled to controls: 0 for no effect and ±100 for the full control effect. The gist of the method:
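CYP2C9 deoxyluciferin hydroxylation, 37C, 60 min with NADPH regeneration; 10nM enzyme, 100uM Luciferin-H (KM). Glo detection reagent stopped reaction; luminescence normalized to sulphaphenazole (57uM) full inhibition.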
In general terms: Quantitative high-throughput screening tests each substance at several concentrations.

Experiment [3] addresses Ubiquitin carboxyl-terminal hydrolase 1 (Homo sapiens) (UniProt O94782). Kind of experiment: Inhibitors of USP1/UAF1: Pilot qHTS (AID 504865). Also: nearly all actives have a fitted effect of over 35% in size. Also: potency is read from the fitted curve at half-maximal effect. An outline of the steps: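 USP1/UAF1 complex at 1 nM preincubated 15 min at room temperature with compound, then Ub-Rho substrate added at 150 nM final. Fluorescence (480/540 nm) read kinetically in 50 mM HEPES pH 7.8, 0.5 mM EDTA, 1 mM TCEP, 0.1 mg/ml BSA, 0.01% Tween-20.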

The target in experiment [4] is Mitogen-activated protein kinase 10 (Mus musculus) (UniProt Q61831). Kind of experiment: JNK3 AlphaScreen Assay (AID 530; active = well fitted curve in either direction with a large enough effect, not every such curve was filed as active;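 also: kinase came from lysate of stimulated human HepG2 cells; signal reports phosphorylation of biotinylated GST-cJun 1-79 at Ser73 with 10 µM ATP; % is scaled to controls: 0 for no effect and ±100 for the full control effect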). An outline of the steps: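 Phosphorylation of biotinylated GST-cJun(1-79) at Ser73 is measured by AlphaScreen proximity luminescence. Enzyme is JNK3 in HepG2 lysates activated with interleukin-1beta and tumor necrosis factor alpha; ATP is 10 uM final.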
(In general: In Alpha technology, singlet oxygen from a donor bead excites a nearby acceptor bead.)

The target of experiment [5] is Cytochrome P450 3A4 (Homo sapiens) (UniProt P08684). The experiment can be described thus: qHTS Assay for Activators of Cytochrome P450 3A4 (AID 885). Also: nearly all actives have a fitted effect of over 65% in size. An outline of the steps:
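Using 20nM recombinant human CYP3A4 in potassium phosphate (200mM), substrate Luciferin-PPXE at 25uM, luminescent luciferin detection followed a 60-min RT NADPH reaction; data scaled to 57 uM ketoconazole.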

For experiment [6], the target named is Cytochrome P450 2D6 (Homo sapiens) (UniProt P10635). The experiment can be described thus: qHTS Assay for Inhibitors and Substrates of Cytochrome P450 2D6 (AID 891). Also: nearly all actives have a fitted effect of over 60% in size. Also: potency is read from the fitted curve at half-maximal effect. An outline of the steps:
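Luminescent read-out of luciferin formed by 5 nM human CYP2D6 demethylating 30 uM Luciferin-ME EGE (Km level) over 60 min at room temperature after NADPH regeneration addition. Data normalized to full inhibition by 1.43 uM quinidine.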

Experiment [7] concerns the target Cytochrome P450 2C19 (Homo sapiens) (UniProt P33261). Kind of experiment: qHTS Assay for Inhibitors and Substrates of Cytochrome P450 2C19 (AID 899). Also: nearly all actives have a fitted effect of over 60% in size. An outline of the steps:
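In 50mM KPO4, the reaction held 5nM enzyme and KM-level (10uM) Luciferin-H EGE; it ran 60 min at 37C after NADPH regeneration and a 10 min compound preincubation. Luminescence values were scaled to 57uM ketoconazole as complete inhibition.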

The target of experiment [8] is Guanine nucleotide-binding protein G(i) subunit alpha-1 (Homo sapiens) (UniProt P63096). The experiment can be described thus: qHTS Assay for Inhibitors of RGS12 GoLoco Motif Activity (Green Fluorophore) (AID 879).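 Also: 0% = labeled peptide with Gαi1 and full inhibition = labeled peptide alone without protein; negative values mean loss of peptide binding seen as reduced polarization.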 The gist of the method:
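A drop in FITC polarization marked displacement of the FITC-tagged RGS12 GoLoco peptide (10 nM) from Gαi1 (50 nM). Compounds were incubated 10 min at room temperature in Tris pH 7.5 buffer containing 150 mM NaCl, 0.1 mM GDP and 0.05% NP40; unlabeled peptide titration served as control.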

The target of experiment [9] is Pyruvate kinase (Leishmania mexicana) (UniProt Q27686). Kind of experiment: qHTS Validation Assay for Inhibitors of Leishmania Mexicana Pyruvate Kinase (AID 945).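 Also: 0% = DMSO only neutral control wells.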 The gist of the method:
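Pyruvate kinase activity of E451W LmPYK (0.2 nM) was followed as ATP output after 1 h at room temperature with 0.5 mM PEP and 0.1 mM ADP, detected by PKLight luminescence.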

Experiment [10] has as its target Alpha-galactosidase A (Homo sapiens) (UniProt P06280). The experiment can be described thus: Counterscreen for Glucocerebrosidase Inhibitors: qHTS Assay for Human alpha-Galactosidase at pH 4.5 (AID 992). Also: 0% is about no effect. An outline of the steps: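 Each compound is preincubated briefly with 2 nM enzyme before substrate addition (80 uM); plates then sit 20 min at ambient temperature, are quenched with 1M NaOH/1M glycine, and read fluorometrically.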
A general note: The purpose of a counterscreen is to sort out artefacts and off-target activity.

Experiment [11] addresses alpha-glucosidase (Oryza sativa, rice) (UniProt Q653V4). Kind of experiment: Counterscreen for Glucocerebrosidase Inhibitors: qHTS Assay for Rice alpha-Glucosidase at pH 5.0 (AID 997).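 Also: 0% = full activity with enzyme and -100% = basal without enzyme.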 An outline of the steps:
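Endpoint fluorogenic assay at pH 5.0: compounds (0.7 nM to 77 uM) titrated against 4 nM rice enzyme and 400 uM 4-MU-alpha-glucoside for 20 min at room temperature; NaOH/glycine stop, read ex 365/em 440 nm, Hill-fitted AC50.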

A short description of experiment [12]: AP1 Signaling Pathway (AID 357; active = well fitted curve in either direction with a large enough effect, not every such curve was filed as active;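 also: ME-180 reporter cells stimulated with EGF at its EC50 level; % is scaled to controls: 0 for no effect and ±100 for the full control effect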). The note with it: ME-180 (cervical carcinoma) AP-1-bla reporter, EGF-induced, beta-lactamase ratio, 5 h; at 7.69 µM (top of the series). An outline of the steps:
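In this screen, ME-180 cells in Opti-MEM with 0.5% dialyzed FBS received EC50 EGF and compound titrations for 5 h. AP-1 reporter beta-lactamase was detected via CCF4 ratio, giving AC50 for positive and negative modulators.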

A short description of experiment [13]: NFAT Signaling Pathway (AID 444; active = well fitted curve in either direction with a large enough effect, not every such curve was filed as active;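 also: carbachol stimulus at about its EC50 of 1 µM final; % is scaled to controls: 0 for no effect and ±100 for the full control effect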). The settings on record: Jurkat NFAT-bla M1, carbachol, beta-lactamase ratio, 5 h; at 7.69 µM (top of the series). An outline of the steps: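 Jurkat cells carrying an NFAT-driven β-lactamase reporter and co-transfected muscarinic M1 receptor were treated with compound plus carbachol (1 uM final, an EC50 level) for 5 h at 37 °C. CCF4 loading followed for 1 h at RT; 460/530 nm ratio gave %activity.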

Sequence of Ubiquitin carboxyl-terminal hydrolase 1 (Homo sapiens) (O94782 whole entry, looked up): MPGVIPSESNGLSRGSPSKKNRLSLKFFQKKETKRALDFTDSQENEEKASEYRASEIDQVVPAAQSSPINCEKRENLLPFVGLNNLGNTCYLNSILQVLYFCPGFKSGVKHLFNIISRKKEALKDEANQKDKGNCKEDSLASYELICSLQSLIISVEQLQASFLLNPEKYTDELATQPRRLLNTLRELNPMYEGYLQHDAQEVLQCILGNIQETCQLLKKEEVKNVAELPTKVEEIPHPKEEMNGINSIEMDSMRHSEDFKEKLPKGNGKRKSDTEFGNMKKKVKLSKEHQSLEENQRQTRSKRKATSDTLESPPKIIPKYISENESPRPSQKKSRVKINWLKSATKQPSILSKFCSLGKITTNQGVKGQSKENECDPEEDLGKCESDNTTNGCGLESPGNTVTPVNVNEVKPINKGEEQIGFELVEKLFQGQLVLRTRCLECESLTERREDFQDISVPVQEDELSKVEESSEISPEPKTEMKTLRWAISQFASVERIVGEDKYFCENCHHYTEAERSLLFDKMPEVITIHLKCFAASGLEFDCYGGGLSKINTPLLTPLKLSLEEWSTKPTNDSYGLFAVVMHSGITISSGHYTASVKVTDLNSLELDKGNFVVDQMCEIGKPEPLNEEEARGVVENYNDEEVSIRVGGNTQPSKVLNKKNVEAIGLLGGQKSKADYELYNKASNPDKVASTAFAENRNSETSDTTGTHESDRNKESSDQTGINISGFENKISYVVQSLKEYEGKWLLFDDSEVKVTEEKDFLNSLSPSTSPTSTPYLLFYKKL
Sequence of Cytochrome P450 2C9 (Homo sapiens) (P11712 whole entry, looked up): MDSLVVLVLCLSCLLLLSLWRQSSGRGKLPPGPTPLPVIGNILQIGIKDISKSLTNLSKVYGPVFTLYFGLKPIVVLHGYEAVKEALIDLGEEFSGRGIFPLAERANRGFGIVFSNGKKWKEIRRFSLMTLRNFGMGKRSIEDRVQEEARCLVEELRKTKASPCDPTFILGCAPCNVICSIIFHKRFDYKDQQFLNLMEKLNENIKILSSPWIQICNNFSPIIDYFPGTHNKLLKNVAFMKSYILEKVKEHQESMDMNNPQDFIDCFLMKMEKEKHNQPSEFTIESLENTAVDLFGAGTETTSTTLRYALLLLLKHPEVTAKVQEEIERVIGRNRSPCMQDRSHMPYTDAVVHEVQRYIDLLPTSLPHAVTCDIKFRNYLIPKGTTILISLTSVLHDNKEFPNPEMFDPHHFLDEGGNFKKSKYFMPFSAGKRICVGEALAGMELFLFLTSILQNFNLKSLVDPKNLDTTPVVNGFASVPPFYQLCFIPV
Sequence of Cytochrome P450 1A2 (Homo sapiens) (P05177 whole entry, looked up): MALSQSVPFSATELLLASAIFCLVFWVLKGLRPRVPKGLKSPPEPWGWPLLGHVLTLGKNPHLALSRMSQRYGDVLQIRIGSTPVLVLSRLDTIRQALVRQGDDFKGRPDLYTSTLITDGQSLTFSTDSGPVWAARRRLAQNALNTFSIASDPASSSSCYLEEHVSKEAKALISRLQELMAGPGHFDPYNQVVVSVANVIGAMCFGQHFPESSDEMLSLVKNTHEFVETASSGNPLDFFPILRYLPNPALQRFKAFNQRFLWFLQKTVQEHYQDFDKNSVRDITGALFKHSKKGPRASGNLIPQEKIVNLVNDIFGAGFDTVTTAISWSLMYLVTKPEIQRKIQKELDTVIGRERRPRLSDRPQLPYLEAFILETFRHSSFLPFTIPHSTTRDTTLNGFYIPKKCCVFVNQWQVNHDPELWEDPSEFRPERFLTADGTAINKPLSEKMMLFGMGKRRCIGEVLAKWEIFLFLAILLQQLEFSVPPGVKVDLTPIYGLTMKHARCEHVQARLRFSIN
Sequence of Cytochrome P450 3A4 (Homo sapiens) (P08684 whole entry, looked up): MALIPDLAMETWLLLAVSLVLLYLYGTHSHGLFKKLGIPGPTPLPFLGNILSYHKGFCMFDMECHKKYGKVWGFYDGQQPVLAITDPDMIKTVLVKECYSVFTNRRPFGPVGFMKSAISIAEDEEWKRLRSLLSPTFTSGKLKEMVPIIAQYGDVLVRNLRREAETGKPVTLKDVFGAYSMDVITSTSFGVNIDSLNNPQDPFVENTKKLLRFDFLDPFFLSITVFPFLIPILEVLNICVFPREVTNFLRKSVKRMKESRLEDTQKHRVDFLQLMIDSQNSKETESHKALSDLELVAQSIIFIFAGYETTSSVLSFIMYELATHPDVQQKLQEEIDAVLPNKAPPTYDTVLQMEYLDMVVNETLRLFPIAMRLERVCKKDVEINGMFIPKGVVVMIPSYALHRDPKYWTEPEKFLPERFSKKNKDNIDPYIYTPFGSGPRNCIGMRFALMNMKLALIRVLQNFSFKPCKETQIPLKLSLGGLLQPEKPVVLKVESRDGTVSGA
Sequence of Alpha-galactosidase A (Homo sapiens) (P06280 whole entry, looked up): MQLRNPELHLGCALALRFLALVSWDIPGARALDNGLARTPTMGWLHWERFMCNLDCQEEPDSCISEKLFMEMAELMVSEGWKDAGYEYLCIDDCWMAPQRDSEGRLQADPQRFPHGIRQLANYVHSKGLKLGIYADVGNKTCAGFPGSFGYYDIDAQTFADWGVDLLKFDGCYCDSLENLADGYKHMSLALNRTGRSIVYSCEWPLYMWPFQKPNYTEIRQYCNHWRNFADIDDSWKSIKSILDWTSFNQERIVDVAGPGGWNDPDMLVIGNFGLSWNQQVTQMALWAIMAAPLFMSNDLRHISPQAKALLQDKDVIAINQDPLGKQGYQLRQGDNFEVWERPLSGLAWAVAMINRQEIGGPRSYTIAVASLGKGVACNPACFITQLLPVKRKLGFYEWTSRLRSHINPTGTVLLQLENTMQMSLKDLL
Sequence of Cytochrome P450 2D6 (Homo sapiens) (P10635 whole entry, looked up): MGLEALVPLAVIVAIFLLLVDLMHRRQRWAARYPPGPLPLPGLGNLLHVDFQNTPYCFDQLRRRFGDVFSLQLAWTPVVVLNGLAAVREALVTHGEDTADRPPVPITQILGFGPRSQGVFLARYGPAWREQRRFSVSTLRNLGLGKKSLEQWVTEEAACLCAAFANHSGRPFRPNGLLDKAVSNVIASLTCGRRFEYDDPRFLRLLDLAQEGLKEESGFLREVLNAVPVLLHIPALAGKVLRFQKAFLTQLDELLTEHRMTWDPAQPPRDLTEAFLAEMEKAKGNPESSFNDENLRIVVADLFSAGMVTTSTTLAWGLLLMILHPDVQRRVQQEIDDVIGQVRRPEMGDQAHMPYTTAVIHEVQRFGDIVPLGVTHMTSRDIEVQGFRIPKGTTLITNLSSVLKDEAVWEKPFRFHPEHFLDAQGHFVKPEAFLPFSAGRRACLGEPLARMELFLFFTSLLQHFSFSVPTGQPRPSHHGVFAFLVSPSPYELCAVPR
Sequence of Guanine nucleotide-binding protein G(i) subunit alpha-1 (Homo sapiens) (P63096 whole entry, looked up): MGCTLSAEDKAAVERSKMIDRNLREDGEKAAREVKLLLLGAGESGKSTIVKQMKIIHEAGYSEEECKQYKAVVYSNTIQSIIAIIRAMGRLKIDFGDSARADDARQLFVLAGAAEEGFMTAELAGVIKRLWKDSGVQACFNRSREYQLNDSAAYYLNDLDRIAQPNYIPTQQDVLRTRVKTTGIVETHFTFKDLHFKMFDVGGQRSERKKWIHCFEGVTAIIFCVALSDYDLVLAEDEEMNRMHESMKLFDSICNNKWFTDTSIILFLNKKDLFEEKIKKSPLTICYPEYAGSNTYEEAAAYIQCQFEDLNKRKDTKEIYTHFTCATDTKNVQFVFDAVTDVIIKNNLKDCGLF
Sequence of Pyruvate kinase (Leishmania mexicana) (Q27686 2-499 E452W): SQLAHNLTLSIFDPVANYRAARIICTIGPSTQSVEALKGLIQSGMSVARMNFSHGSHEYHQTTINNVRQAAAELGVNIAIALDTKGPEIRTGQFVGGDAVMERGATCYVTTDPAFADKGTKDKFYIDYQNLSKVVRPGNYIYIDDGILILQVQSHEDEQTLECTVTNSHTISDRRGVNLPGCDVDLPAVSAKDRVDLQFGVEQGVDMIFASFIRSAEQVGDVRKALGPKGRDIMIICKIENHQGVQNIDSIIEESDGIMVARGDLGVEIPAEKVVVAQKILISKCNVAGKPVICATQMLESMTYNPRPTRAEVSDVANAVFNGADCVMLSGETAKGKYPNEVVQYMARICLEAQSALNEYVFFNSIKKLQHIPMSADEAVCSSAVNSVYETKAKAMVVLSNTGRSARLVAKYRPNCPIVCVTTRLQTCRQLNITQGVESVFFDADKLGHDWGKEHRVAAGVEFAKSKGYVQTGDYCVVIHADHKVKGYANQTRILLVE
Sequence of Cytochrome P450 2C19 (Homo sapiens) (P33261 whole entry, looked up): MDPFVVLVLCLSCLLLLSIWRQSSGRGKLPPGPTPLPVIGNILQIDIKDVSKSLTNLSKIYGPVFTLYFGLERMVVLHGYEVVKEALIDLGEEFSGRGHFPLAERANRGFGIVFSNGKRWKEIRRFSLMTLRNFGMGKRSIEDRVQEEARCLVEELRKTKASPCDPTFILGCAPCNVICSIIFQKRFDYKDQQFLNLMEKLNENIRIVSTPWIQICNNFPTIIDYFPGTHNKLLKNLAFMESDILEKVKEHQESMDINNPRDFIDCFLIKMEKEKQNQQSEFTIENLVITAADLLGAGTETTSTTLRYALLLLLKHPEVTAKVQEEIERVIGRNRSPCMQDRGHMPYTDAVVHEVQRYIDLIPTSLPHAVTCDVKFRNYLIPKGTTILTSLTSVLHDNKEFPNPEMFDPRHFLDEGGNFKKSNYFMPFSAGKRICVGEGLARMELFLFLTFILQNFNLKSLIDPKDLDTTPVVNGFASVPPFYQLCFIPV

Regarding `COc1ccccc1N1CCN(C[C@@H]2CN3C(=O)N(C)c4ccccc4C3=N2)CC1`, in experiment [1], the Potency was 31.6 µM (active). Further, the Potency result in experiment [2] and in experiment [3] was “inactive” each time.
Consider `CCCCCCCCCCCC(=O)O[C@H](CC(=O)O)C[N+](C)(C)C`, for which the Potency result in [4] and in experiment [3] was “inactive” throughout.
As for `O=S(c1ccccc1)c1ccc2nnnn2n1` (stereo not given), in experiment [1], the compound was called active. Further, the compound was classed as inactive in experiment [2], in experiment [5], in experiment [6] and in experiment [7].
Regarding `CCCCN1CCC[C@@H]1CNC(=O)c1cc(C#N)c2ccccc2c1OC`, the Potency result in [4] and in experiment [3] was “inactive” in each case.
On to `COc1ccccc1CC(=N)N1C[C@@H]2C(=O)CCC(c3ccccc3)(c3ccccc3)[C@@H]2C1`, for which the Potency entry in experiment [4] and in experiment [5] was “inactive” throughout.
`NCCCCCCNS(=O)(=O)c1cccc2ccccc12`: the Potency entry in experiment [4] is “inactive”.
`Clc1cccc(C=NC=Nc2cccc(Cl)c2)c1`: the Potency in experiment [1] was 0.631 µM (active). Further, in [3], the Potency result is “inactive”.
As to `N=C(C[C@@H](O)COc1ccccc1-c1ccccc1)N1CCCCC1`, the Potency entry in experiment [3] is “inactive”.
As to `N#C[C@H](Cc1ccc(O)cc1)c1ccc(O)cc1`, the Potency in experiment [1] is 12.6 µM (active). Besides, the Potency entry in [4], in experiment [5] and in experiment [3] was “inactive” throughout.
Take `CCCCCCCCCCCCCCCCCCc1ccc(C(=O)/C=C\C(=O)O)cc1`: the Potency entry in experiment [4] was “inactive”.
For `CCCCCCCCCCCCC/C=C\[C@@H](O)[C@@H](N)CO`, the figures for the Potency in [1] and in [3] were 15.8 µM (active) and 50.1 µM (active), respectively. Also, the compound was classed as inactive in experiment [8], in experiment [10] and in [11]. Also, the Potency result in experiment [9] is “inactive”.
For `O=C1c2ccccc2C(Cc2ccnc(F)c2)(Cc2ccnc(F)c2)c2ccccc21`, in [5], the Potency entry is “inactive”.
As for `CCS(=O)(=O)N1CCC[C@H]2CN3CCc4cc(OC)ccc4[C@@H]3C[C@@H]21`, the Potency result in experiment [4], in experiment [2], in [5] and in experiment [3] was “inactive” each time.
Consider `COc1ccc([N+](=O)[O-])c2c1CCN2C(=O)CC[C@H](N)C(=O)O`, for which, in experiment [4], the Potency result was “inactive”.
On to `C[C@@H]1CNCCN1S(=O)(=O)c1cccc2cnccc12`, for which the Potency entry in [4] and in experiment [9] was “inactive” throughout. For the same compound, the call in experiment [8], in experiment [10] and in experiment [11] was inactive.
Take `O=C1CC2(CCCC2)CC(=O)N1CCCCNC[C@H]1COc2ccccc2O1`: the Potency entry in experiment [4] and in [5] was “inactive” each time. In experiment [6], the Potency was 5.01 µM (active).
`CC(C)Oc1cccc(-n2c(CCc3c[nH]c4ccc(Br)cc34)nc3ccccc3c2=O)c1`: the Potency result in [4] and in experiment [5] was “inactive” each time.
Regarding `CCCCCS(=O)(=O)CCCCCCCCCCn1c(-c2ccc(O)cc2)c(C)c2cc(O)ccc21`, in experiment [5], the Potency result is “inactive”.
With `O=C(O)c1c(Br)c(Br)c(Br)c(Br)c1C1c2ccc(O)cc2Oc2cc(O)ccc21`, the figures for the activity change, negative = inhibition in experiment [12], in experiment [1] and in experiment [13] were -20.1%, -6.8% [at 2.29 µM] and -6.47%, respectively. The activity change, positive = activation in experiment [5] is -36% [at 11.4 µM].
